# Values joined by “and” are separate entries in the source; they are usually repeats but may differ in a detail not shown here. Equal entries are not always repeated. Inconclusive results are not listed. Active and inactive are the calls of the source.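 The calls were made as follows, unless noted: active = normalized viability below 100% at a tested concentration; inactive = the rest.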
# Tests used:
# [1] = growth inhibition of DIPG glioma cells, dose response, cell-based, SU-DIPG-XVII, MIPE5.0, CellTiter-Glo, qHTS (AID 1347060; cut-off not given, nearly all actives have AC50 up to about 26 µM;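 as to AC50: cells exposed to compound for 48 hours before viability readout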); details: SU-DIPG-XVII viability, CellTiter-Glo ATP luminescence
# [2] = growth inhibition of DIPG glioma cells, dose response, cell-based, SU-DIPG-XIII, MIPE4.0, CellTiter-Glo, qHTS (AID 1347061; cut-off not given, nearly all actives have AC50 up to about 37 µM;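 also: cells exposed to compound for 48 hours before readout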); details: SU-DIPG-XIII viability, CellTiter-Glo ATP luminescence
# [3] = growth inhibition of DIPG glioma cells, dose response, cell-based, SU-DIPG-IV, MIPE4.0, CellTiter-Glo, qHTS (AID 1347063; cut-off not given, nearly all actives have AC50 up to about 30 µM;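 also: compound exposure lasted 48 hours before the viability readout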); details: SU-DIPG-IV viability, CellTiter-Glo ATP luminescence
# [4] = viability loss in pontine glioma line – cell-based, SU-DIPG-XXV, MIPE5.0, CellTiter-Glo, qHTS, dose response (AID 1347065; cut-off not given, nearly all actives have AC50 up to about 26 µM;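 also: cells exposed to compound for 48 hours before ATP readout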); details: CellTiter-Glo ATP luminescence
# [5] = SU-DIPG-VI glioma cell viability, MIPE4.0 library, CellTiter-Glo luminescence, qHTS (AID 1347066; cut-off not given, nearly all actives have AC50 up to about 30 µM;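 also: cells exposed to compound for 48 hours before readout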); details: CellTiter-Glo ATP luminescence
# [6] = JHH-DIPG-1 glioma cell viability, MIPE5.0 library, CellTiter-Glo luminescence, qHTS (AID 1347067; cut-off not given, nearly all actives have AC50 up to about 26 µM;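 also: cells exposed to compound for 48 hours before readout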); details: JHH-DIPG-1 glioma viability, CellTiter-Glo ATP luminescence
# [7] = SU-DIPG-XXV glioma cell viability, MIPE5.0 library, qHTS (AID 1347068; cut-off not given, nearly all actives have IC50 up to about 30 µM)
# [8] = sensitizers of A549 cells to miR-34 induction, primary screen, imaging, A549 dox-inducible miR-34, nuclei and caspase counts (AID 1347080;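 active = compounds whose cell count with miR-34 switched on is under 0.7 times the count with it off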); details: A549 miR-34 inducible, Hoechst nuclei count, 48 h
# [9] = survival rescue of mitochondrial mutant cells in low glucose, primary screen, MELAS cybrids, Rieske KO mouse fibroblasts, CellTiter-Glo (AID 1508586;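 active = mean z-score across replicates of 1.96 or higher in either the MELAS or the Rieske mutant cell line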;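 also: z relative to plate mean and SD of compound and empty wells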)
# [10] = growth inhibition of DIPG glioma cells, dose response, cell-based, SU-DIPG-XIII, MIPE5.0, CellTiter-Glo, qHTS (AID 1347064; cut-off not given, nearly all actives have AC50 up to about 23 µM;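 as to AC50: cells exposed to compound for 48 hours before the viability read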); details: SU-DIPG-XIII viability, CellTiter-Glo ATP luminescence
# [11] = modifiers of HSF1 nuclear foci, imaging, Selleck Cancer Library (AID 1347162; in the data active = plate-normalised HSF1 focus index below about 0.46); details: human cells, at 10 µM; SSMD: measured here: HSF1 foci SSMD mean; cell count: measured here: cell number; plate-normalised HSF1 focus index: stronger effect = lower value
# [12] = ovarian cancer cell viability with rucaparib, profiling panel, oncology-focused library, rucaparib conditional (AID 1508598); details: patient-derived ovarian cancer cells, CellTiter-Glo viability, 144 h, stronger effect = lower value
# [13] = stronger effect = lower value, cell number ratio, induced over uninduced
# [14] = measured here: relative caspase fold change +Dox/-Dox
# [15] = measured here: total cells with miR-34 induction, stronger effect = lower value
# [16] = measured here: total cells without miR-34 induction
# [17] = MELAS cybrid survival, CellTiter-Glo 48 h, stronger effect = higher value
# [18] = Rieske KO mouse fibroblast survival, CellTiter-Glo 72 h
# [19] = at 0.000305 µM, OCI-C5x cells, with rucaparib 10 µM, 100% = cells with rucaparib alone
# [20] = at 0.000305 µM, OCI-C5x cells, without rucaparib
# [21] = at 0.000305 µM, OCI-P5x cells, with rucaparib 20 µM, 100% = cells with rucaparib alone
# [22] = at 0.000305 µM, OCI-P5x cells, without rucaparib
# [23] = at 0.00122 µM, OCI-C5x cells, with rucaparib 10 µM, 100% = cells with rucaparib alone
# [24] = at 0.00122 µM, OCI-C5x cells, without rucaparib
# [25] = at 0.00122 µM, OCI-P5x cells, with rucaparib 20 µM, 100% = cells with rucaparib alone
# [26] = at 0.00122 µM, OCI-P5x cells, without rucaparib
# [27] = at 0.00488 µM, OCI-C5x cells, with rucaparib 10 µM, 100% = cells with rucaparib alone
# [28] = at 0.00488 µM, OCI-C5x cells, without rucaparib
# [29] = at 0.00488 µM, OCI-P5x cells, with rucaparib 20 µM, 100% = cells with rucaparib alone
# [30] = at 0.00488 µM, OCI-P5x cells, without rucaparib
# [31] = at 0.0195 µM, OCI-C5x cells, with rucaparib 10 µM, 100% = cells with rucaparib alone
# [32] = at 0.0195 µM, OCI-C5x cells, without rucaparib
# [33] = at 0.0195 µM, OCI-P5x cells, with rucaparib 20 µM, 100% = cells with rucaparib alone
# [34] = at 0.0195 µM, OCI-P5x cells, without rucaparib
# [35] = at 0.0781 µM, OCI-C5x cells, with rucaparib 10 µM, 100% = cells with rucaparib alone
# [36] = at 0.0781 µM, OCI-C5x cells, without rucaparib
# [37] = at 0.0781 µM, OCI-P5x cells, with rucaparib 20 µM, 100% = cells with rucaparib alone
# [38] = at 0.0781 µM, OCI-P5x cells, without rucaparib
# [39] = at 0.313 µM, OCI-C5x cells, with rucaparib 10 µM, 100% = cells with rucaparib alone
# [40] = at 0.313 µM, OCI-C5x cells, without rucaparib
# [41] = at 0.313 µM, OCI-P5x cells, with rucaparib 20 µM, 100% = cells with rucaparib alone
# [42] = at 0.313 µM, OCI-P5x cells, without rucaparib
# [43] = at 1.25 µM, OCI-C5x cells, with rucaparib 10 µM, 100% = cells with rucaparib alone
# [44] = at 1.25 µM, OCI-C5x cells, without rucaparib
# [45] = at 1.25 µM, OCI-P5x cells, with rucaparib 20 µM, 100% = cells with rucaparib alone
# [46] = at 1.25 µM, OCI-P5x cells, without rucaparib
# [47] = at 5 µM, OCI-C5x cells, with rucaparib 10 µM, 100% = cells with rucaparib alone
# [48] = at 5 µM, OCI-C5x cells, without rucaparib
# [49] = at 5 µM, OCI-P5x cells, with rucaparib 20 µM, 100% = cells with rucaparib alone
# [50] = at 5 µM, OCI-P5x cells, without rucaparib
smiles,measurement,setting,value
CC1(C)CCC(CN2CCN(c3ccc(C(=O)NS(=O)(=O)c4ccc(NCC5CCOCC5)c([N+](=O)[O-])c4)c(Oc4cnc5[nH]ccc5c4)c3)CC2)=C(c2ccc(Cl)cc2)C1,AC50,[1],18.6 µM (active)
same,outcome,[2],inactive
same,AC50,[3],10.5 µM (active)
same,AC50,[4],0.417 µM (active)
same,AC50,[5],7.43 µM (active)
same,AC50,[6],13.2 µM (active)
same,outcome,[7],inactive
same,fold change,[8]; [13],1.1 (inactive)
same,fold change,[8]; [14],0.349
same,cell count,[8]; [15],5370
same,cell count,[8]; [16],4860
same,z-score,[9]; [17],-0.355 (inactive)
same,z-score,[9]; [18],0.0474
CCC(=O)NC[C@H](Cc1ccc(OCCc2nc(-c3ccccc3)oc2C)cc1)N/C(C)=C\C(=O)c1ccc(C(F)(F)F)cc1,AC50,[1],16.6 µM (active)
same,outcome,[2],inactive
same,AC50,[3],8.33 µM (active)
same,AC50,[4],13.2 µM (active)
same,outcome,[5],inactive
same,outcome,[7],inactive
Cc1nc(C(=O)NCC(=O)O)c(O)c2ccc(Oc3ccccc3)cc12,outcome,[1],inactive
same,outcome,[2],inactive
same,outcome,[10],inactive
same,outcome,[4],inactive
same,outcome,[5],inactive
same,outcome,[6],inactive
same,outcome,[7],inactive
same,fold change,[8]; [13],0.947 (inactive)
same,fold change,[8]; [14],0.804
same,cell count,[8]; [15],6810
same,cell count,[8]; [16],7190
same,z-score,[9]; [17],-0.0779 (inactive)
same,z-score,[9]; [18],0.278
CC(=O)OC1C(C)OC(Oc2c(-c3ccc(O)cc3)oc3cc(O)cc(O)c3c2=O)C(O)C1OC(C)=O (stereo unspecified),outcome,[1],inactive
same,outcome,[2],inactive
same,AC50,[3],20.9 µM (active)
CO[C@@H](C(=O)N1Cc2[nH]nc(NC(=O)c3ccc(N4CCN(C)CC4)cc3)c2C1)c1ccccc1,AC50,[1],0.525 µM (active)
same,AC50,[2],1.87 µM (active)
same,AC50,[10],1.05 µM (active)
same,AC50,[4],0.372 µM (active)
same,outcome,[5],inactive
same,SSMD,[11],1.91
same,cell count,[11],6850
same,plate-normalised HSF1 focus index,[11],1.1 (inactive)
same,viability,[12]; [19],122% (inactive)
same,viability,[12]; [20],95% (active)
same,viability,[12]; [21],88.8% (active)
same,viability,[12]; [22],84.6% (active)
same,viability,[12]; [23],113% (inactive)
same,viability,[12]; [24],106% (inactive)
same,viability,[12]; [25],89.5% (active)
same,viability,[12]; [26],84.3% (active)
same,viability,[12]; [27],96% (active)
same,viability,[12]; [28],104% (inactive)
same,viability,[12]; [29],91.4% (active)
same,viability,[12]; [30],88.2% (active)
same,viability,[12]; [31],96.4% (active)
same,viability,[12]; [32],81% (active)
same,viability,[12]; [33],95.5% (active)
same,viability,[12]; [34],93.2% (active)
same,viability,[12]; [35],57.5% (active)
same,viability,[12]; [36],79.9% (active)
same,viability,[12]; [37],91.5% (active)
same,viability,[12]; [38],73.7% (active)
same,viability,[12]; [39],66.2% (active)
same,viability,[12]; [40],89.6% (active)
same,viability,[12]; [41],75.2% (active)
same,viability,[12]; [42],64.1% (active)
same,viability,[12]; [43],84.8% (active)
same,viability,[12]; [44],112% (inactive)
same,viability,[12]; [45],72.6% (active)
same,viability,[12]; [46],60% (active)
same,viability,[12]; [47],71.1% (active)
same,viability,[12]; [48],88.4% (active)
same,viability,[12]; [49],19.1% (active)
same,viability,[12]; [50],17% (active)
CCC(=O)N1CCN(c2ccc(-n3c(=O)ccc4cnc5ccc(-c6cnc7ccccc7c6)cc5c43)cc2C(F)(F)F)CC1,AC50,[1],0.0456 µM (active)
same,AC50,[2],1.32 µM (active)
same,AC50,[3],0.0662 µM (active)
same,AC50,[10],0.162 µM (active)
same,AC50,[4],0.0811 µM (active)
same,SSMD,[11],1.96
same,cell count,[11],7220
same,plate-normalised HSF1 focus index,[11],1.1 (inactive)
COc1cc2ncnc(Nc3cccc(Br)c3)c2cc1OC,AC50,[1],2.09 µM (active)
same,outcome,[2],inactive
same,AC50,[10],14.8 µM (active)
same,AC50,[4],16.6 µM (active)
same,AC50,[6],20.9 µM (active)
same,SSMD,[11],2.47
same,cell count,[11],7590
same,plate-normalised HSF1 focus index,[11],1.15 (inactive)
O=S(=O)(O)CCSSCCS(=O)(=O)O,outcome,[1],inactive
same,outcome,[2],inactive
same,outcome,[10],inactive
same,outcome,[4],inactive
same,outcome,[5],inactive
same,outcome,[6],inactive
same,outcome,[7],inactive
same,fold change,[8]; [13],0.942 (inactive) and 0.926 (inactive)
same,fold change,[8]; [14],0.692 and 0.976
same,cell count,[8]; [15],8910 and 7810
same,cell count,[8]; [16],9460 and 8440
same,z-score,[9]; [17],-0.449 (inactive)
same,z-score,[9]; [18],0.587
same,viability,[12]; [19],98.2% (active)
same,viability,[12]; [20],108% (inactive)
same,viability,[12]; [21],105% (inactive)
same,viability,[12]; [22],108% (inactive)
same,viability,[12]; [23],106% (inactive)
same,viability,[12]; [24],106% (inactive)
same,viability,[12]; [25],105% (inactive)
same,viability,[12]; [26],103% (inactive)
same,viability,[12]; [27],102% (inactive)
same,viability,[12]; [28],103% (inactive)
same,viability,[12]; [29],101% (inactive)
same,viability,[12]; [30],100% (inactive)
same,viability,[12]; [31],100% (inactive)
same,viability,[12]; [32],107% (inactive)
same,viability,[12]; [33],105% (inactive)
same,viability,[12]; [34],104% (inactive)
same,viability,[12]; [35],100% (inactive)
same,viability,[12]; [36],104% (inactive)
same,viability,[12]; [37],98.4% (active)
same,viability,[12]; [38],98.9% (active)
same,viability,[12]; [39],100% (inactive)
same,viability,[12]; [40],105% (inactive)
same,viability,[12]; [41],101% (inactive)
same,viability,[12]; [42],97.9% (active)
same,viability,[12]; [43],127% (inactive)
same,viability,[12]; [44],101% (inactive)
same,viability,[12]; [45],94.1% (active)
same,viability,[12]; [46],89.9% (active)
same,viability,[12]; [47],116% (inactive)
same,viability,[12]; [48],101% (inactive)
same,viability,[12]; [49],90.1% (active)
same,viability,[12]; [50],88.4% (active)
